Source: PubChem
AMA1-RON2 inh – inhibitors of Plasmodium falciparum AMA1-RON2 interaction; AlphaScreen AMA1-biotinylated RON2 peptide binding; Potency, µM (titrated, usually from 58.2 µM), for the others: at the top dose activity change, negative = inhibition, actives largely listed as inhibitors; 360,000 tested, 0.2% active;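 note: potency is the fitted concentration of half-maximal effect; 0% = vehicle wells and -100% = peptide control; nearly all actives have a fitted effect of over 45% in size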
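AMA1 (3D7) with his tag at 25 nM final met compounds first, then biotinylated RON2 peptide at 25 nM; detection used donor plus acceptor beads, 10 µg/mL apiece, read by AlphaScreen after 30 min at room temperature.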
Pf growth 96h – P. falciparum growth inhibition at 96 hours. 320,000 tested, 6.9% active. P. falciparum luciferase reporter growth, 96 h. AID 504834. Potency, µM (top dose mostly 28.7 µM), without a hit: at the top dose activity change, negative = inhibition, hits mostly inhibitors; note: potency is the fitted concentration of half-maximal effect; % is set by controls: 0 for no effect and ±100 for the full control effect
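Parasite growth measured via integrated firefly luciferase reporter in P. falciparum. Infected erythrocytes at 2% hematocrit, 0.05% parasitemia final were treated 96 hours at 37 C under 5% CO2, and luminescence was read.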
Cycloheximide cs – counter-screen hit for Shiga toxin inhibitors, cycloheximide; cell reporter, cycloheximide protein synthesis inhibition counterscreen; 300,000 tested, 12% active; max response, %; in the data active = max response mostly above about 13%, no sharp cut-off; inactive = mostly below about 14%; note: read at 38.3 µM for the half of the compounds with a filed dose; 0% is about no effect
HCV inh – inhibitors of hepatitis C virus infection. Huh7.5.1 HCVcc-Cre infection, luciferase reporter, 44 h. Potency, µM (highest dose often 41.8 µM), inactives show at the top dose activity change, negative = inhibition, most hits filed as inhibitors. 340,000 tested, 3.4% active. AID 651820; note: potency is the fitted concentration of half-maximal effect; % is set by controls: 0 for no effect and ±100 for the full control effect
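Luciferase read-out (15 sec integration) after a 15 min room-temperature substrate step quantifies HCVcc-Cre infection. Cells, 1,000 per well, had compound added 4 h post-plating, then virus at ~0.5 moi, and were cultured 44 h.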
Shiga inhibitor – blocks Shiga toxin action in Vero cells; inhibition, % at 38.7 µM; 290,000 tested, 9.2% active; Vero cells, Shiga toxin protein synthesis inhibition reporter; in the data active = inhibition mostly above about 28%, no sharp cut-off; inactive = mostly below about 43%; note: 0% is about no effect
Pf growth 48h – P. falciparum growth inhibition at 48 hours (one generation); P. falciparum luciferase growth in erythrocytes, 48 h; Potency, µM (doses to about 28.7 µM), for inactives: top-dose activity change, negative = inhibition, hits mostly inhibitors; 310,000 tested, 5.9% active; AID 504832; note: potency is the fitted concentration of half-maximal effect; % is set by controls: 0 for no effect and ±100 for the full control effect
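Luciferase-expressing P. falciparum in infected erythrocytes (2% hematocrit, 0.1% parasitemia final) in RPMI 1640/0.5% Albumax were exposed to compound for 48 hours at 37 C, 5% CO2; growth read as luminescence.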
The depositor's hits bear a star; ? = inconclusive; / = no result given; [ ] = another dose, or the depositor's remark. Compounds with a hit are over-represented: about 21% of the library has one in this group of screens. Unless noted, calls come from the whole dose curve; as a rule, active = well fitted curve in the direction sought with a large enough effect; inconclusive = small, poorly fitted or top-dose-only effect, or another doubt; inactive = no such curve, though single readings can be large; an effect the other way counts as inactive or inconclusive.

SMILES	AMA1-RON2 inh	Pf growth 96h	Cycloheximide cs	HCV inh	Shiga inhibitor	Pf growth 48h
COc1cccc(-c2cc(C(=O)NCC3CCCO3)on2)c1 (centres undefined)	-5%	?	36*	-2%	48*	104%
O=C(Nc1cccc(Oc2ccccc2)c1)C1Cc2c(-c3ccccc3)ccnc2O1 (centres undefined)	-2%	/	/	/	/	/
CCN1C(=O)NC(c2ccccc2)C1=O (centres undefined)	-7%	0%	/	-6%	/	0%
Cc1cc(NC(=O)NC(=O)c2ccccc2)no1	0%	?	20*	6%	38*	178%
CCc1c(C)nc(SCC(=O)N2CCCCC2)[nH]c1=O	0%	0%	2	16%	-8	51%
CN(CCCC(=O)Nc1ccncc1)S(=O)(=O)c1ccc(Cl)cc1	-10%	245%	1	10µM*	-2	?
Cc1oc2ccc(OC(=O)N(C)C)cc2c1C(=O)OC(C)C	4%	2.9µM*	10	?	-10	?
O=C(O)CC1Sc2nnc(COc3ccc(Cl)cc3)n2N=C1c1ccccc1 (centres undefined)	11%	-2%	-5	10%	-7	11%
CC(CC(=O)NCc1ccc(Cl)cc1)S(=O)(=O)c1ccc2c(c1)NC(=O)CO2 (centres undefined)	-7%	?	-3	1%	-2	18%
CC(C)C(=O)Nc1ccc(NC(=O)c2cc3ccccc3o2)cc1	8%	/	19*	?	62*	51%
O=c1[nH]c(/C=C/c2cccc3ccccc23)nc2ccccc12	2%	17%	27	?	46	?
O=C(Cc1ccccc1)Nc1sc2c(c1C(=O)Nc1cccc(Cl)c1)CCCC2	/	/	16	/	20	/
O=C(CNc1ccc(F)cc1)N/N=C/c1c(O)ccc2ccccc12	46%	23%	-5	?	3	/
Cc1[nH]c2ccccc2c1C(=O)CSc1ccc(Cl)cc1	3%	?	11	-18%	58	?
COc1ccc(-c2csc3ncnc(N4CCN(S(=O)(=O)c5cccs5)CC4)c23)cc1	-20%	0%	/	8.9µM*	/	?
CCOC(=O)CCCc1sc(N)nc1-c1[nH]c(=O)[nH]c1C	1.5µM*	-23%[5.75 µM]	-1	27%	7	23%
Oc1cccc(/C=N/Nc2cc(N3CCOCC3)nc(N3CCOCC3)n2)c1	-5%	-27%	19*	?	-2	-28%
COC(=O)Cc1c(C)c2ccc(OC3CCCCC3=O)c(C)c2oc1=O (centres undefined)	12%	19%	16	?	40	32%
CCCCSc1nnc(-c2ccccc2NC(C)=O)c(=O)[nH]1	24%	0%	-1	8%	9	59%
COc1ccc2c(=O)c(N3C(=O)c4ccccc4C3=O)c(C)oc2c1	-5%	-17%	-2	16%	2	10%
COc1ccc(S(=O)(=O)N(C)C)cc1NC(=O)CN1CCN(C(=O)C2CC2)CC1	0%	-16%	/	10µM*	/	-24%
Cc1noc(C)c1CSc1nc2sc(C)c(C)c2c(=O)n1C1CCCC1	-17%	/	-7	?	-4	4.1µM*
O=C(NCCN1CCCC1)c1ccc2c(c1)N(Cc1cccc(Cl)c1)C(=O)c1ccccc1S2(=O)=O	-11%	0%	-1	?	-8	8.3µM*
CCCOc1ccc(CN(CCC#N)C(=S)NC(=O)c2ccccc2)cc1	13%	15%	23*	-4%	-32	?
CC(C)(C)c1ccc(S(=O)(=O)NC(=O)C2(C)CCN2C(=O)C2CC2)cc1 (centres undefined)	5%	/	/	/	/	/
